Measurements published in PubChem BioAssay (NCI).
About 79,000 compounds went through this panel and 15% of them were active in at least one assay; those are over-represented in the sample as a whole. Rule as the data show it: active = growth inhibition above about 70%; inactive = the rest. Where a SMILES comes first, the peptide text is derived from it. The star is where a group is joined. Trt = c1ccc(C(c2ccccc2)(c2ccccc2)*)cc1; Benzhydryl = c1ccc(C(c2ccccc2)*)cc1; Cbz = O=C(OCc1ccccc1)*

Assays:
[1] = NCI Yeast Anticancer Drug Screen. Data for the rad50 strain (AID 155);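 also: 0% = growth of vehicle-only cultures of the same strain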; conditions: S. cerevisiae rad50 strain growth inhibition; at 50.0 µM; active compounds read high
How it was run: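 Compounds were tested on a yeast strain with an engineered DNA damage repair alteration; the reported value is growth inhibition normalised to vehicle treatment.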

[2] = NCI Yeast Anticancer Drug Screen. Data for the mec2-1 strain (AID 157); conditions: S. cerevisiae mec2-1 strain, at 50.0 µM, active compounds read high
How it was run: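 Mutant yeast (mec2-1) grown with compound; growth inhibition relative to vehicle control reported.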

[3] = NCI Yeast Anticancer Drug Screen. Data for the sgs1 mgt1 strain (AID 161);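 also: 0% = growth of cultures given vehicle only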; conditions: S. cerevisiae sgs1 mgt1 strain, at 50.0 µM, active compounds read high
How it was run: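 This yeast growth screen uses a strain with defined DNA-repair lesions; compound-treated growth is compared with vehicle-treated growth.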

[4] = NCI Yeast Anticancer Drug Screen. Data for the cln2 rad14 strain (AID 165);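 also: 0% = growth equal to vehicle treated cultures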; conditions: S. cerevisiae cln2 rad14 strain, at 50.0 µM, active compounds read high
How it was run: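 Readout is yeast growth inhibition versus vehicle-treated controls, using a strain with cln2 and rad14 alterations exposed to compound.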

[5] = NCI Yeast Anticancer Drug Screen. Data for the bub3 strain (AID 167); conditions: S. cerevisiae bub3 mutant strain, at 50.0 µM, active compounds read high
How it was run: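 Growth of a checkpoint-deficient yeast mutant is measured after compound exposure. Values represent inhibition relative to vehicle.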

[6] = NCI Yeast Anticancer Drug Screen. Data for the mlh1 rad18 strain (AID 175); conditions: S. cerevisiae mlh1 rad18 strain growth inhibition; at 50.0 µM; active compounds read high
How it was run: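 Genetically defined yeast (DNA repair-deficient) exposed to compounds; growth inhibition determined relative to vehicle.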

Measured: growth inhibition

OCc1sccc1-n1cccc1
inactive: [1] -19.4% | [2] -47.5% | [3] -16.6% | [4] 5.75% | [5] -48.5% | [6] -28.6%

CC(C)CSC(C)C
inactive: [1] -3.6% | [2] -43.4% | [3] -27.6% | [4] -5.25% | [5] -6.9% | [6] -11.1%

CNC(=O)Nc1cc(C)ccc1Cl
inactive: [1] -0.9% | [2] -6.05% | [3] -8.55% | [4] -70% | [5] 1.15% | [6] -6.7%

O=C(c1cccc(Cl)c1)c1cccc(Cl)c1
inactive: [1] 1.2% | [2] -14.8% | [3] -0.9% | [4] 2.35% | [5] 5.15% | [6] -3.25%

C=CCCCCCCCCC1OCC(CC)C(CCC)O1 (stereo not drawn)
inactive: [1] 5.65% | [2] 10.1% | [3] -2.8% | [4] 47.5% | [5] 26.5% | [6] 39.3%

CCOC(CS(=O)(=O)CC(N)=O)OCC
inactive: [1] 6.3% | [2] 0.45% | [3] -3.75% | [4] -29.4% | [5] -11.8% | [6] 5.8%

COc1ccc(C(O)c2ccc(C)cc2)cc1 (stereo not drawn)
inactive: [1] -14.1% | [2] -4.2% | [3] -43% | [4] -27.6% | [5] -27.4% | [6] -17.3%

CCCCc1noc(N)c1SCC
inactive: [1] 5.45% | [2] 9.5% | [3] 1.2% | [4] -39.6% | [5] -9.2% | [6] 3.7%

CC(=O)C(N=Nc1nc2ccccc2[nH]1)C(C)=O
inactive: [1] 27.1% | [2] 14.1% | [3] -1.8% | [4] 15.2% | [5] 47.9% | [6] 32.5%

NC(=O)c1cc(Cl)c(N)c(Cl)c1
inactive: [1] 8.2% | [2] -7.65% | [3] -11.6% | [4] -5.25% | [5] -12.4% | [6] -11.8%

CC1=N/C(=C/c2ccc3c(c2)OCO3)C(=O)O1
inactive: [1] 5.05% | [2] 6.1% | [3] 6.05% | [4] -24.9% | [5] -4.6% | [6] 14%

CCN(CC)CCOC(=O)Nc1cc(C)cc(C)c1
inactive: [1] 24.6% | [2] -9.15% | [3] 27.5% | [4] 16.4% | [5] 31.9% | [6] 17.1%

Nc1nc2nsnc2nc1N
inactive: [1] 1.9% | [2] 12.3% | [3] 13.6% | [4] -57.9% | [5] 1.2% | [6] 23.9%

O=C(N/N=C/c1ccccc1)c1c(-c2cccnc2)cnc2ccccc12
inactive: [1] -12.8% | [2] -9.3% | [3] -10.6% | [4] 10.9% | [5] 12.3% | [6] 14.3%

c1cc2[nH]snc2c2cncc12
inactive: [1] 12.5% | [2] 9.2% | [3] 0.25% | [4] -19.1% | [5] -24.1% | [6] 6.6%

CCc1c(C)c(C#N)c(=S)n(C2OC(COC(C)=O)C(OC(C)=O)C(OC(C)=O)C2OC(C)=O)c1-c1ccccc1 (stereo not drawn)
inactive: [1] 2.55% | [2] 13.1% | [3] 37.6% | [4] 8.25% | [5] 11.1% | [6] 13.6%

COC(=O)C1(CC(=O)c2cc(Cl)ccc2Cl)NC(=S)NC(=O)C1C#N (stereo not drawn)
inactive: [1] 19.9% | [2] -9.1% | [3] -8.15% | [4] 30.5% | [5] -6.75% | [6] 2.1%

C/C(=N\NS(=O)(=O)c1ccccc1)c1ccc(Cl)c(Cl)c1
inactive: [1] -19.3% | [2] -10% | [3] -18.9% | [4] 2.25% | [5] 10.5% | [6] -38.5%

CSc1ncnc2nn(C3OC(CO)C(O)C3O)cc12 (stereo not drawn)
inactive: [1] 8.1% | [2] 5.85% | [3] 6.25% | [4] 8.4% | [5] -9.6% | [6] -5.4%

CC1/C(=N/O)CC(c2ccccc2)N(N=O)C1c1ccccc1 (stereo not drawn)
inactive: [1] 62.8% | [2] 46.2% | [3] 57.5% | [4] 18.8% | [5] 13.6% | [6] 46%

O=C(/C=C/c1ccsc1)c1ccsc1
inactive: [1] -38.9% | [2] -51.9% | [3] -22.9% | [4] 3.6% | [5] 9.5% | [6] -3.05%

CC1C(O)CC2(C(C)C)CC12 (stereo not drawn)
inactive: [1] 4.85% | [2] -0.25% | [3] -8.7% | [4] 12.3% | [5] -18.1% | [6] -10.4%

CCCCC#CCN(CCCC)CCCC
inactive: [1] -19.6% | [2] 1% | [3] -2.55% | [4] 13.3% | [5] 11.3% | [6] -29%

CCCCN(CCCC)C(=O)C(=O)C(C#N)c1ccc(C)cc1 (stereo not drawn)
inactive: [1] -7% | [2] -0.8% | [3] 6.15% | [4] 17.6% | [5] 20.7% | [6] -9.3%

Cn1nnnc1CCO
inactive: [1] -9.45% | [2] 7.05% | [3] -13.4% | [4] -0.55% | [5] 2.9% | [6] -8.55%

O=C1CS/C1=C/c1ccccc1
inactive: [1] 11.4% | [2] -2.95% | [3] -15.2% | [4] -68.7% | [5] -7.85% | [6] -5.15%

NC(=O)NNC(=O)NC12CC3CC(CC(C3)C1)C2
inactive: [1] -19% | [2] -11.8% | [3] -10.2% | [4] -45.8% | [5] 0.65% | [6] 21.6%

CNC(=O)OCc1c(COC(=O)NC)c(-c2cccs2)n2c1CCC2
inactive: [1] 42% | [2] 39.5% | [3] 23.1% | [4] 30.8% | [5] 27.1% | [6] 40.7%

CN(C)c1cc[n+](-c2c([O-])c3ccccc3n(-c3ccccc3)c2=O)cc1
inactive: [1] 20.1% | [2] 6.1% | [3] 14.2% | [4] 12.7% | [5] 4.8% | [6] 21%

O=C(O)c1c(CC(Cc2ccc3c(c2)CCCC3)C(=O)O)ccc2c1CCCC2 (stereo not drawn)
inactive: [1] 46.3% | [2] 23.6% | [3] 9.8% | [4] 11.8% | [5] 40.9% | [6] 56.7%

NC(=O)C(=CNC(=S)Nc1ccc(Cl)c(Cl)c1)C(N)=O
inactive: [1] 8.6% | [2] -3.75% | [3] 18.4% | [4] 27.3% | [5] 2.05% | [6] 3.9%

COC(=O)C(Cc1ccccc1)NC(=O)C(Cc1ccccc1)NC(=O)CNC(=O)C(CSC(c1ccccc1)c1ccccc1)NC(=O)C(CSC(c1ccccc1)(c1ccccc1)c1ccccc1)NC(=O)OCc1ccccc1 (stereo not drawn) (Cbz-C(Trt)C(Benzhydryl)GFF-OMe; configuration not given here)
inactive: [1] -5.55% | [2] 25.4% | [3] 19% | [4] -14.9% | [5] -9.8% | [6] 28.1%

CC(=O)c1ccc[cH-]1.[Fe+2].c1cc[cH-]c1
inactive: [1] 13.5% | [2] 9.75% | [3] 12.9% | [4] 4.25% | [5] 23.2% | [6] 11.3%

Cc1ccc(C(=O)NC(C)C)cc1N=NN(C)C
inactive: [1] -34.2% | [2] -42.1% | [3] -46.9% | [4] 9.7% | [5] -31.7% | [6] -32.2%

O=S(=O)(Nc1cccc(Br)c1)N1CCCCC1
inactive: [1] 23.5% | [2] 10% | [3] 23.6% | [4] 13.8% | [5] 28.6% | [6] 31.6%

COc1cccc(NC(=O)CC(=O)N2N=C(C)C(N=Nc3ccc(S(=O)(=O)c4ccc(N=NC5C(=O)N(C(=O)CC(=O)Nc6cccc(OC)c6)N=C5C)cc4)cc3)C2=O)c1 (stereo not drawn)
inactive: [1] 27.4% | [2] 15.8% | [3] 8.9% | [4] -16.4% | [5] -2% | [6] 29.1%

CCC(C)(C)c1ccccc1
inactive: [1] 13.2% | [2] 6% | [3] 20% | [4] 10.9% | [5] 8.95% | [6] 15.3%

Cn1cccc1/C=N/N=C(/N)NO
inactive: [1] 22.9% | [2] -9.85% | [3] -13.7% | [4] -4.5% | [5] -18.5% | [6] -0.4%
